Compound activity from PubChem.
This excerpt belongs to a sample that is enriched for hits.
fixLJ activator: B. multivorans fixK reporter activation; B. multivorans fixK-promoter GFP reporter, 18 h; active compounds read high; z-score (test concentration not listed); 0.3% of 29,000 active;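 active means replicate mean overnight rise in green fluorescent reporter signal, 3 or more SD over negative controls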
Each line names hits and unclear results; the compound was inactive in the other large screens.

COc1cccc(C2CCN(C(=O)NCC(=O)O)C2)c1OC (centres undefined)	none
O=C(Cn1ncc2c3ccccc3n(Cc3ccc(Cl)cc3)c2c1=O)NCc1cccs1	fixLJ activator 8.2
CCCCCn1c(=N)c(S(=O)(=O)c2ccc(C)cc2)cc2c(=O)n3cc(C)ccc3nc21	none
O=C(CCNC(=O)c1ccc(F)cc1)NCCc1cnccn1	none
COc1ccccc1Nc1nc2ccc(Cl)cc2nc1-n1nc(C)cc1C	fixLJ activator 3.2
Cc1ccc(C)c(NC2=C(c3ccc(C(F)(F)F)cc3)C(=O)c3ccccc32)c1	none
Cc1ccc(C)c(N2CCN(C3=C(c4ccccc4)C(=O)c4ccccc43)CC2)c1	none
O=S(=O)(c1ccccc1)c1nc(-c2ccccc2Cl)oc1N1CCCCCC1	fixLJ activator 3.2
O=C(CN(CCc1ccccc1)S(=O)(=O)c1ccc(Br)cc1)NCc1ccc(Cl)cc1	none
O=C(O)C1Cc2nc[nH]c2CN1C(=O)c1csc2c1CCCC2 (centres undefined)	none
O=C(COc1ccc(Cl)cc1)N1CCC2OCc3cnnn3C2C1 (centres undefined)	none
Cc1nc(CC(=O)NCCc2noc(C3CCCO3)n2)c(C)s1 (centres undefined)	none
Cc1ccc(S(=O)(=O)c2nc(-c3ccccc3Cl)oc2N2CCCCCC2)cc1	none
Cc1cc(C)c(Cn2c3ccccc3c3cnn(CC(=O)NCc4cccs4)c(=O)c32)c(C)c1	none
Brc1ccc(-n2nc(-c3ccccc3)c3cnc4cc5c(cc4c32)OCO5)cc1	none
CCC(C)n1c(=N)c(S(=O)(=O)c2ccc(C)cc2)cc2c(=O)n3cc(C)ccc3nc21 (centres undefined)	fixLJ activator 5.7
Cc1cc(C)cc(NC2=C(c3ccccc3)C(=O)c3ccccc32)c1	fixLJ activator 4
CCN(CC)CCNC(=O)Cn1ncc2c3ccccc3n(Cc3ccc(Cl)cc3)c2c1=O	fixLJ activator 3.5
O=C(Nc1cccc2cccnc12)c1ccccc1[N+](=O)[O-]	none
Cn1c2ccccc2c2cnn(CC(=O)NCc3ccc(Cl)cc3)c(=O)c21	none
Cc1ccc(S(=O)(=O)N(CCc2ccccc2)CC(=O)Nc2ccc(Br)cc2)cc1	fixLJ activator 3.1
Cc1ccccc1Cn1c2ccccc2c2cnn(CC(=O)N3CCC(C)CC3)c(=O)c21	none
CCCCN(CC)CCCNC(=O)Cn1ncc2c3ccccc3n(Cc3ccccc3F)c2c1=O	none
CCC(=O)NCc1cc2n(n1)CCN(CC(=O)NCCc1ccccc1)C2	none
CCCCN(CC)CCCNC(=O)Cn1ncc2c3ccccc3n(C)c2c1=O	none
CCN1CC2(CCCN(C(=O)c3cnc(C4CC4)[nH]c3=O)C2)CCC1=O (centres undefined)	none
O=C(CC1C(=O)N(c2ccccc2)C(=O)N1CCC1=CCCCC1)Nc1ccc(F)cc1 (centres undefined)	none
c1cnc2c(-c3nccn3-c3ccc(OCC4CCCO4)cc3)cnn2c1 (centres undefined)	none
Cc1ccc2nc(Nc3cccc(Cl)c3C)c(-n3nc(C)cc3C)nc2c1	none
COCCc1nc(CNC(=O)N(C)Cc2cc(-c3cccnc3)no2)no1	none
Cc1ccc(-c2nn(-c3ccccc3)c3c2cnc2ccccc23)cc1C	none
CCn1nc(C)cc1C(=O)NC1COCC1Cc1ccnc2ccccc12 (centres undefined)	none
O=C(Nc1onc2c1CCCC2)c1ccc(Cl)cc1	none
COc1cc(OC)c(NC2=C(c3ccc(C(F)(F)F)cc3)C(=O)c3ccccc32)cc1Cl	none
CCC(C)n1c(=N)c(S(=O)(=O)c2ccccc2)cc2c(=O)n3ccccc3nc21 (centres undefined)	none
COc1ccc(C2=C(Nc3ccc(Br)c(C)c3)c3ccccc3C2=O)cc1	fixLJ activator 3.1
CCc1ccc2ncc3c(-c4ccccc4)nn(-c4ccccc4)c3c2c1	fixLJ activator 3.3
COC(=O)c1ccc(NC(=O)CN(CCc2ccccc2)S(=O)(=O)c2ccc(OC)cc2)cc1	none
COc1ccc2c(c1)CCOC21CCN(C(=O)C2CCN(C(=O)C3CCC3)CC2)CC1	none
CCc1ccc(CN2CCCC(CNC(=O)c3cnn4cc(C)cnc34)C2)s1 (centres undefined)	none
CNC(=O)CCc1ccccc1NC(=O)c1cc(OC)nc2ccccc12	none
COc1ccc(OC)c(Nc2nc3ccccc3nc2-n2nc(C)cc2C)c1	none
COc1ccccc1-c1nc(S(=O)(=O)c2ccc(Cl)cc2)c(N2CCCCCC2)o1	none
CC1CCN(C(=O)Cn2ncc3c4ccccc4n(Cc4ccc(Cl)cc4)c3c2=O)CC1	fixLJ activator 7.3
COc1ccc(NC(=O)CC2C(=O)N(c3ccccc3)C(=O)N2CCC2=CCCCC2)cc1 (centres undefined)	none
CCCn1ccnc1CN1CCCC(CNC(=O)C(F)F)C1 (centres undefined)	none
CN(CC(=O)N1CC(O)C(Cc2ccc3ccccc3n2)C1)C(N)=O (centres undefined)	none
CN1CCN(C(=O)Cn2ncc3c4ccccc4n(Cc4ccc(Cl)cc4)c3c2=O)CC1	none
CC1CCc2noc(NC(=O)c3ccccc3[N+](=O)[O-])c2C1 (centres undefined)	fixLJ activator 3.6
COc1ccc(C2=C(Nc3ccc(C)c(C)c3)c3ccccc3C2=O)cc1	none
